# In the library only some 6.7% were active in any assay of this set; here they are far more common.
# Bead autofluor – counter-screen for toxin protease inhibitors: compound fluorescence; compound autofluorescence counterscreen, microsphere flow cytometry; hits give high values; fluorescence intensity (test concentration not listed); hit rate 3.1% among 360,000; AID 624483; in the data active = fluorescence intensity above about 16000; inconclusive = no clear call, values can overlap the other calls
# BoNT A protease – BoNT/A light chain protease inhibitors, primary screen, biochemical, flow cytometry, MLPCN library | multiplex microsphere protease substrate cleavage | inhibition, % at 10 µM | hit rate 0.17% among 360,000 | AID 588499, 2011; note: plate controls were buffer without enzyme for full effect and enzyme alone for no effect
# BoNT F protease – BoNT/F light chain protease inhibitors, primary screen, biochemical, flow cytometry, MLPCN library | inhibition, % at 10 µM | Multiplex microsphere protease cleavage assay | hit rate 0.22% among 360,000; in the data active = inhibition above about 35%, passing the limit was not always enough; inconclusive = no clear call, values can overlap the other calls; note: plate controls were buffer without enzyme for full effect and enzyme alone for no effect
# FBA Mtb inh – Mtb FBA enzyme inhibitors, primary screen, biochemical, fluorescence, strain H37Rv; AID 588726, 2011; hit rate 2.3% among 360,000; purified M. tuberculosis FBA, fluorescence read-out; inhibition, % at 1 µM; in the data active = inhibition above about 27%;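 note: 0% = vehicle and 100% = reference inhibitor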
# Target sequence (P9WQA3 whole entry, looked up): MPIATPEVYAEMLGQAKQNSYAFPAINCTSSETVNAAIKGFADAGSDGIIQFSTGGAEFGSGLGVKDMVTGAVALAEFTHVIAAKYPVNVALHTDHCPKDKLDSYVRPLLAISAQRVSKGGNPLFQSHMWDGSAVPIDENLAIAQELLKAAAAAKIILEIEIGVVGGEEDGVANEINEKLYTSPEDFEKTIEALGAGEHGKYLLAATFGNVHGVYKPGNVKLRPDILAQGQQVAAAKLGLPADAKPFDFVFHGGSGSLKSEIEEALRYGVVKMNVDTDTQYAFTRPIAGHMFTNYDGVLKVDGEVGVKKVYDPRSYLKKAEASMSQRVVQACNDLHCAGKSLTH
# Anthrax LF inh2 – Bacillus anthracis LF protease inhibitors, primary screen, biochemical, multiplex microsphere, MLPCN library; hit rate 0.12% among 360,000; inhibition, % at 10 µM; multiplex microsphere protease cleavage assay; note: plate controls were buffer without enzyme for full effect and enzyme alone for no effect
# GDH-TPI counter – GDH-TPI coupling enzyme inhibitors, primary screen, artefact control for M. tuberculosis FBA inhibitor project, biochemical, absorbance, full deck. GDH-TPI coupled enzyme counterscreen, NADH absorbance. inhibition, % at 4.8 µM. hit rate 1.2% among 360,000; in the data active = inhibition above about 30%;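 note: 0% = DMSO wells and 100% = wells lacking the enzyme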
# * = called active by the depositor; ? = inconclusive; . = not tested or not shown; + = active, no number. Cut-off read from the data, not from the text of the source, unless noted: active = inhibition above about 30%; inconclusive = no clear call, values can overlap the other calls; inactive = below that.
SMILES,Bead autofluor,BoNT A protease,BoNT F protease,FBA Mtb inh,Anthrax LF inh2,GDH-TPI counter
Cc1ccc(NC(=O)C(C)N2C(=O)C3C4CC(C(Br)C4Br)C3C2=O)cc1 (stereo not drawn),22632*,-0.9,-2.6,-0.4,-2.0,-3.9
N#Cc1nc(Cc2cccc3ccccc23)oc1NCC1CCCO1 (stereo not drawn),21943*,0.6,-2.7,1.7,-6.2,8.6
O=C(CCN1C(=O)C2C3C=CC(C3)C2C1=O)NC1CCCCC1 (stereo not drawn),4165,1.6,4.4,7.6,1.7,9.6
CCCn1c(=S)[nH]c2cc(C(=O)N3CCN(C)CC3)ccc2c1=O,3515,0.1,5.5,-0.4,-5.3,4.6
COc1cc(C)ccc1OCCOCCOc1ccc(C)cc1[N+](=O)[O-],2601,-1.0,-6.0,-7.2,-1.2,8.3
CC(=O)Nc1cc(-c2ccc(S(C)(=O)=O)cc2)cn2c(-c3ccc(F)cc3)cnc12,2896,0.3,-0.4,0.2,-1.9,8.4
Cc1ccc(S(=O)(=O)CNC(=S)c2ccc3ccccc3c2)cc1,22964*,?,0.9,-0.9,-1.1,7.6
CSCCC(NC(=O)c1ccccc1)C(=O)NCCc1ccccc1 (stereo not drawn),4115,-1.9,-27.5,-0.7,-9.6,1.1
COc1cc(CNC[C@H]2O[C@@H](n3cnc(C(N)=O)n3)[C@H](O)[C@@H]2O)ccc1OCc1cccc(Cl)c1,3519,-0.4,-7.3,2.9,-3.8,12.7
CCc1ccc(NC(=O)CN(c2cccc(C)c2)S(C)(=O)=O)cc1,23603*,-1.3,-4.2,1.5,-2.1,8.7
COc1ccccc1C(=O)Oc1ccc2c(c1)O/C(=C\c1ccncc1)C2=O,2024,2.4,7.0,-11.7,-2.1,16.5
Cc1noc(/C=C/N(C)C)c1S(=O)(=O)N1CCCC(C(=O)NC2CCCCC2C)C1 (stereo not drawn),6072,-0.6,1.4,-1.7,-2.1,62.5*
CCOc1ccc2c(O)csc2c1,3377,-0.1,1.1,0.8,2.3,0.0
COCCNS(=O)(=O)c1ccc2c(c1)C(=NO)c1cc(S(=O)(=O)NCCOC)ccc1-2,4341,-1.4,-9.3,18.2,-8.0,14.2
O=C(O)C1CCCN1S(=O)(=O)c1ccc2[nH]c(=O)c(=O)[nH]c2c1 (stereo not drawn),25018*,-2.5,-5.7,7.4,-2.8,0.6
CCCc1cn(S(=O)(=O)c2ccc(OC)cc2OC)nc1N,17146*,-3.7,-6.5,1.5,-3.1,7.0
COc1ccccc1CNC(=O)c1ccc2nc3[nH]c4ccccc4c3nc2c1,10589,3.5,6.6,-0.5,1.5,39.5*
COc1ccc(NC(=O)NCCCN2CCCCC2C)cc1 (stereo not drawn),2409,0.0,5.0,-0.2,0.7,9.4
COc1ccc(N2CCN(C(=O)c3ccc4[nH]c(C)c(C)c4c3)CC2)cc1,5581,0.7,0.7,0.6,1.6,-0.5
CCCCNC(=S)N/N=C/c1ccc(C)s1,24604*,?,-11.6,5.6,-3.2,63.3*
Cc1ccc(CSc2nnc(-c3ccc(S(=O)(=O)N4CCCC4)cc3)o2)cc1,22758*,0.5,-5.1,-0.5,-5.9,-5.1
CNc1nc(-c2ccc3c(c2)CCN3C(=O)c2cccc(F)c2)cs1,4204,-1.4,3.5,1.1,-11.4,31.0*
CC1(C)OC(=O)C(=CNc2cccc(O)c2)C(=O)O1,7932,0.6,6.8,-1.0,6.5,35.2*
COc1ccc(/C=C/C(=O)Nc2nc(C)c(C(=O)N(C)C)s2)cc1OC,2087,0.2,1.5,2.2,-0.6,34.1*
Cc1cccc(/C=N/NC(=O)c2cc3c(s2)-c2ccccc2CC3)c1,4277,0.2,5.0,20.5,-0.3,33.6*
SMILES,Bead autofluor,BoNT A protease,BoNT F protease,FBA Mtb inh,Anthrax LF inh2,GDH-TPI counter
CC(C)n1c(=O)c2ccccc2n1S(C)(=O)=O,5989,1.2,9.3,.,3.7,.
COc1ccc(NC(=O)COc2ccc(N(C)S(=O)(=O)c3ccc(Cl)cc3)cc2)cc1OC,?,?,-13.2,0.0,25.2,-3.6
CN(C)/C=N/c1ncc(C(=O)c2ccc(Cl)cc2)s1,22056*,0.9,1.1,-1.1,2.3,15.4
COc1ccc2c(COC(=O)c3cccc(S(=O)(=O)NCC(C)C)c3)cc(=O)oc2c1,4351,-2.7,2.7,41.6*,-4.7,0.4
CCOC(=O)c1c(-c2ccc(OC)cc2)csc1NC(=O)C1CCCO1 (stereo not drawn),2593,0.4,2.2,-3.5,-2.0,-0.8
Cc1ccc(CSc2nc3ccncc3[nH]2)cc1,5911,0.0,-0.5,-0.7,-1.3,-3.9
CSc1ccc(/C=C/C(=O)N2CCN(c3ccccn3)CC2)cc1,6236,0.1,-4.0,5.0,4.8,32.3*
Cc1onc(-c2ccccc2)c1C(=O)NNC(=S)NC(=O)/C=C/c1cccs1,7647,-1.7,-16.3,-0.2,0.0,63.0*
N#CCCSc1ncnc2c1oc1ccccc12,18891*,1.8,-0.7,-1.1,-2.3,8.6
Cc1cc(N2CCCC2)c(F)cc1/C=C\[N+](=O)[O-],9071,61.5*,22.5,1.0,34.9*,2.2
CC(=O)/C(=N/Nc1ccccc1)Sc1nnc(CCc2ccccc2)n1-c1ccccc1,2757,0.5,-0.8,2.9,-2.5,31.7*
Cc1ccc(-c2nnn(CC(=O)N(Cc3cccs3)C(C(=O)NC(C)(C)C)c3ccco3)n2)o1 (stereo not drawn),11019,-1.3,0.6,4.2,-3.0,-15.8
N#Cc1c(N)nc2c(c1-c1ccco1)CCCCC2,8458,-0.5,-2.2,11.6,-2.8,14.1
O=C1CC(c2ccc(O)cc2)Oc2cc(O)cc(O)c21 (stereo not drawn),5749,-0.2,-6.1,-0.6,-3.9,26.6
O=C(Nc1ccccn1)c1ccc(Br)s1,3587,-1.2,18.8,0.8,3.3,-1.4
O=C(Nc1ccccc1)c1cc(C2CCCCN2S(=O)(=O)c2ccccc2)on1 (stereo not drawn),3774,-0.1,-5.8,1.9,-1.9,-9.8
COc1ccc(C(=O)Nc2nc(C)c(C(=O)N(C)C)s2)cc1OC,10360,-0.8,-6.4,1.6,-5.6,17.7
O=C1/C(=C/c2ccc([N+](=O)[O-])cc2)C=C(c2ccccc2)N1c1ccc(O)cc1,22121*,0.9,-3.7,0.6,-14.1,7.2
Cc1nn(C)cc1/C=C/C(=O)c1ccccc1,16636*,-1.4,-1.9,0.2,-3.9,36.0*
COc1ccc(/C=C2\Oc3cc(OCC(=O)N4CCC[C@H]4C(=O)O)ccc3C2=O)c(OC)c1,5412,0.3,-7.1,-1.5,0.7,-2.9
N#C/C(=C/c1ccc(-c2ccccc2)o1)c1nc(-c2cccs2)cs1,15612,47.5*,30.5,-7.8,34.1*,9.6

# Bioassay records deposited in PubChem by several laboratories.
